This is a sample that favours compounds with a hit; in the whole collection about 7.1% have one here.
IL-1B inflam inh = inhibitors of inflammasome signaling (IL-1 beta secretion); activity change, % at 57.5 µM; THP-1 LPS/ATP IL-1B secretion, AlphaLISA, 16 h; active compounds read low; 360,000 compounds, 4.7% hits; in the data active = activity change below about -50%; inconclusive = mostly about -30% to -49%; note: % is set by controls: 0 for no effect and ±100 for the full control effect
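THP-1 cells pretreated 1 hr with compounds (up to 57.5 uM final), then stimulated with LPS (250 ng/mL final) plus ATP (1.25 mM final); secreted IL-1B measured by AlphaLISA after 16 hr, decreased signal indicating inhibition.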
MCF10A rereplic = induces DNA re-replication in MCF 10a normal breast cells | 350,000 compounds, 2.9% hits | MCF 10A DNA re-replication, Hoechst nuclear intensity, 48 h | Potency, µM (top dose mostly 46.1 µM), for the others: top-dose activity, positive = re-replication, usual class: activators; note: potency is the fitted concentration of half-maximal effect; % of control where 0% means no effect; nearly all actives have a fitted effect of over 50% in size
ATXN2 expr inh = ATXN2 expression inhibition; HEK-293 ATXN2-luciferase reporter, luminescence, 24 h; Potency, µM (highest dose often 57 µM), inactives show at the top dose activity change, negative = inhibition, hits mostly inhibitors; AID 1745845; 360,000 compounds, 0.72% hits; note: potency is the fitted concentration of half-maximal effect; % is set by controls: 0 for no effect and ±100 for the full control effect; nearly all actives have a fitted effect of over 55% in size
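ATXN2-luciferase reporter cells (luciferase flanked by upstream and downstream ATXN2 gene portions) were treated 24 h at 37 °C with compounds at up to 57 uM. SteadyGlo luminescence gave expression; GF-AFC fluorescence gave viability.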
PINK1 modulator = changes PINK1 expression; 410,000 compounds, 0.2% hits; AID 624263; Potency, µM (series often up to 76.6 µM), without a hit: top-dose activation (PINK1 increase), usual class: activators; PINK1 immunofluorescence, high-content cytometry, 24 h; active = well fitted activation curve with a large enough effect; inconclusive = small, poorly fitted or top-dose-only effect; cell line not stated here; note: potency is the fitted concentration of half-maximal effect; % of control where 0% means no effect; nearly all actives have a fitted effect of over 65% in size
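PINK1 protein level read as immunofluorescence by microplate cytometer in a fixed, stained stable cell line after 24 h exposure to five compound concentrations, with CCCP as control.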
ATXN viability = reduces viability in counter-screen for ATXN expression inhibitors; S2 cells (HEK-293 line with an ATXN2-luciferase reporter) viability, CellTiter-Fluor protease fluorescence, 24 h; Potency, µM (doses to about 56.7 µM), most hits filed as cytotoxic; 400,000 compounds, 0.49% hits; note: potency is the fitted concentration of half-maximal effect; nearly all actives have a fitted effect of over 40% in size
SW480 rereplic = DNA re-replication induction in SW480 cells; 340,000 compounds, 1.8% hits; SW480 DNA re-replication, Hoechst DNA content imaging, 48 h; Potency, µM (top dose mostly 46.1 µM), without a hit: top-dose re-replication activation, actives largely listed as activators; note: potency is the fitted concentration of half-maximal effect; % of control where 0% means no effect; nearly all actives have a fitted effect of over 55% in size
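DNA re-replication was detected as more nuclei of elevated Hoechst intensity after 48 hr exposure to compound (23 nL pinned per well of 250 cells).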
Active calls of the source: *; [ ] = dose if it differs, or a comment. Unless noted, calls come from the whole dose curve; as a rule, active = well fitted curve in the direction sought with a large enough effect; inconclusive = small, poorly fitted or top-dose-only effect, or another doubt; inactive = no such curve, though single readings can be large; an effect the other way counts as inactive or inconclusive.

NC1(C(=O)O)CSSC1 was read as IL-1B inflam inh -77*, MCF10A rereplic 10µM*, ATXN2 expr inh inconclusive, PINK1 modulator 2%, ATXN viability inconclusive and SW480 rereplic inconclusive.
CC1CCN(c2ccccc2NC(=S)NC(=O)C(C)(C)C)CC1 was read as IL-1B inflam inh 47, MCF10A rereplic inconclusive, ATXN2 expr inh 6%, PINK1 modulator 3%, ATXN viability inactive and SW480 rereplic 28%.
Screening O=C(NCCCc1ccccc1)c1ccc(F)cc1 returned IL-1B inflam inh -16, MCF10A rereplic -1%, ATXN2 expr inh 59%, PINK1 modulator 0%, ATXN viability inactive and SW480 rereplic 0%.
For CN(c1ccccc1)S(=O)(=O)c1cccc(NC(=O)c2ccc(Cl)c([N+](=O)[O-])c2)c1 the results were IL-1B inflam inh -88*, MCF10A rereplic inconclusive, ATXN2 expr inh inconclusive, PINK1 modulator 5%, ATXN viability inconclusive and SW480 rereplic 4%.
`COc1cc2c(cc1OC)CN(c1ccc(C(F)(F)F)cn1)CC2` gave IL-1B inflam inh -90*, MCF10A rereplic 16µM*, ATXN2 expr inh 9%, PINK1 modulator 11%, ATXN viability inactive and SW480 rereplic inconclusive.
`Cc1cc(C)cc(OCC(O)CN2CCC(CN3C(=O)c4cccc5cccc(c45)C3=O)CC2)c1` (centres undefined) gave IL-1B inflam inh -81*, MCF10A rereplic inconclusive, ATXN2 expr inh 20µM*, PINK1 modulator -1% and SW480 rereplic 17%.
For NC1=NC(=O)/C(=C\c2ccc(-c3ccccc3[N+](=O)[O-])o2)S1 the results were PINK1 modulator 2%.
`CCc1cccc(NC(=O)CCCN2C(=O)NC(C)(C)C2=O)c1` gave IL-1B inflam inh 16, MCF10A rereplic -1%, ATXN2 expr inh 6%, PINK1 modulator -1%, ATXN viability inactive and SW480 rereplic -4%.
Screening CCOCCCNC(=O)Cn1ncc2c([nH]c3ccccc32)c1=O returned ATXN2 expr inh 11%, PINK1 modulator 7% and ATXN viability inactive.
Screening CC(=O)c1ccc(Sc2nnnn2-c2ccccc2)c([N+](=O)[O-])c1 returned IL-1B inflam inh -100*, MCF10A rereplic inconclusive, ATXN2 expr inh 24%, PINK1 modulator -1%, ATXN viability inactive and SW480 rereplic inconclusive.
Screening C=CCn1cc(/C=N/Nc2nc3ccccc3[nH]2)c2ccccc21 returned IL-1B inflam inh -95*, MCF10A rereplic inconclusive, ATXN2 expr inh -4%, PINK1 modulator inconclusive, ATXN viability inconclusive and SW480 rereplic 20%.
`Cc1ccccc1NC(=O)CSc1nc2c(oc3ccccc32)c(=O)n1Cc1ccco1` gave ATXN2 expr inh 3%, PINK1 modulator 4% and ATXN viability inactive.
For O=C1OCCN1C(=O)[C@H]1[C@H](c2ccccc2)C(c2ccccc2)=NN1c1ccccc1 the results were IL-1B inflam inh -7, MCF10A rereplic 21µM*, ATXN2 expr inh -10%, PINK1 modulator 2% and SW480 rereplic -5%.
For Cc1cccc(NC(=O)CCNS(=O)(=O)c2ccc3c(c2)CCCC(=O)N3)c1C the results were ATXN2 expr inh 8%, PINK1 modulator -1% and ATXN viability inactive.
C(=C\c1nc2ccccc2[nH]1)/c1ccccc1 was read as IL-1B inflam inh -9, MCF10A rereplic 5.2µM*, ATXN2 expr inh inconclusive, PINK1 modulator 2%, ATXN viability inactive and SW480 rereplic 15µM*.
CCOc1ccccc1N(C)C(=O)c1cc(S(=O)(=O)NCc2ccc(C)cc2)ccc1F was read as ATXN2 expr inh inconclusive, PINK1 modulator 13% and ATXN viability inconclusive.
`CCOC(=O)C1CCCCN1Cc1nc(N2CCN(C(C)=O)CC2)c2ccccc2n1` (centres undefined) gave PINK1 modulator 1% and ATXN viability inactive.
COc1ccccc1NC(=O)c1sc2nc3c(c(C(F)(F)F)c2c1N)CN(C(C)=O)CC3 was read as ATXN2 expr inh -12%, PINK1 modulator 2% and ATXN viability inactive.
For COc1ccc(CN2CCN(CCCc3ccccc3)C(CCO)C2)cc1OC (centres undefined) the results were IL-1B inflam inh -13, MCF10A rereplic 18%, ATXN2 expr inh 0%, PINK1 modulator -2%, ATXN viability inactive and SW480 rereplic 2%.
`CCOC(=O)c1ccc(N2C(=O)c3n[nH]c(-c4ccco4)c3C2c2cccc([N+](=O)[O-])c2)cc1` (centres undefined) gave IL-1B inflam inh -83*, MCF10A rereplic inconclusive, ATXN2 expr inh -1%, PINK1 modulator 25%, ATXN viability inactive and SW480 rereplic 16%.
For CCOc1ccc(N(CC(=O)Nc2ccccc2Cl)S(C)(=O)=O)cc1 the results were IL-1B inflam inh 2, MCF10A rereplic inconclusive, PINK1 modulator 3%, ATXN viability inconclusive and SW480 rereplic 21µM*.
`CCCCCOc1ccc(/C(C)=N/NC2=NCCN2)cc1` gave IL-1B inflam inh -66*, MCF10A rereplic 20%, ATXN2 expr inh inconclusive, PINK1 modulator -2%, ATXN viability inactive and SW480 rereplic inconclusive.
For CCOc1cc(C(=O)Nc2ccc(S(=O)(=O)NC3=NCCCCC3)cc2)cc(Br)c1OC the results were IL-1B inflam inh -58*, MCF10A rereplic inconclusive, ATXN2 expr inh 4%, PINK1 modulator -1%, ATXN viability inactive and SW480 rereplic inconclusive.
For O=C(Nc1ccc(CN2CCOCC2)cc1)c1ccc(N2CCCC2)c([N+](=O)[O-])c1 the results were IL-1B inflam inh -72*, MCF10A rereplic -39%, ATXN2 expr inh inconclusive, PINK1 modulator 0%, ATXN viability inconclusive and SW480 rereplic 5%.
`CCOC(=O)c1c(-c2ccccc2)csc1NC(=O)CSc1nnc(C)s1` gave IL-1B inflam inh -30, MCF10A rereplic inconclusive, ATXN2 expr inh -18%, PINK1 modulator 1%, ATXN viability inactive and SW480 rereplic -9%.
O=C(O)CCCn1c(O)c(C=C2N=c3ccccc3=N2)sc1=S was read as IL-1B inflam inh 38, MCF10A rereplic inconclusive, ATXN2 expr inh -16%, PINK1 modulator 4%, ATXN viability inconclusive and SW480 rereplic 6%.
CCOc1ccc(Nc2nnc(SCc3nc4ccccc4c(=O)[nH]3)s2)cc1 was read as IL-1B inflam inh 66, MCF10A rereplic 10µM*, PINK1 modulator inconclusive, ATXN viability inactive and SW480 rereplic 13%.
Screening CN(C)CCNC(=O)COc1ccc(C23CC4CC(CC(C4)C2)C3)cc1 returned IL-1B inflam inh -59*, MCF10A rereplic 16µM*, ATXN2 expr inh -17%, PINK1 modulator -1%, ATXN viability inactive and SW480 rereplic inconclusive.
